This is an account of results in PubChem BioAssay AID2650 (Broad Institute, 2010).

Hit rate of the full screen: of about 320,000 compounds, about 320 (0.1%) were called active. For the sample, actives were picked, then their nearest neighbours and some compounds at random. Unmarked numbers belong to inactive results.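 The calls were made as follows: active = more than half of replicates show inhibition above 20%; inconclusive = some but at most half of replicates above 20% inhibition; inactive = no replicate shows inhibition above 20%.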

The term inhibition denotes the relative decrease from the control value, in per cent.

For this assay, the target named is Glycogen synthase kinase-3 alpha (Homo sapiens) (UniProt P49840). Put plainly: blockers of GSK3A enzyme activity – biochemical, luminescence, cell-free homogeneous, HTS, primary screen (AID 2650).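 Also: GST-tagged GSK-3 alpha with peptide substrate and 25 µM ATP; 0% = DMSO neutral wells and 100% = GW8510 positive control wells.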 The settings on record: GSK-3 alpha kinase, ADP-Glo luminescence, 60 min; at 10 µM; stronger effect = higher value. A general note: ADP-Glo turns the ADP formed in a reaction into a luminescent signal.
Sequence of Glycogen synthase kinase-3 alpha (Homo sapiens) (P49840 whole entry, looked up): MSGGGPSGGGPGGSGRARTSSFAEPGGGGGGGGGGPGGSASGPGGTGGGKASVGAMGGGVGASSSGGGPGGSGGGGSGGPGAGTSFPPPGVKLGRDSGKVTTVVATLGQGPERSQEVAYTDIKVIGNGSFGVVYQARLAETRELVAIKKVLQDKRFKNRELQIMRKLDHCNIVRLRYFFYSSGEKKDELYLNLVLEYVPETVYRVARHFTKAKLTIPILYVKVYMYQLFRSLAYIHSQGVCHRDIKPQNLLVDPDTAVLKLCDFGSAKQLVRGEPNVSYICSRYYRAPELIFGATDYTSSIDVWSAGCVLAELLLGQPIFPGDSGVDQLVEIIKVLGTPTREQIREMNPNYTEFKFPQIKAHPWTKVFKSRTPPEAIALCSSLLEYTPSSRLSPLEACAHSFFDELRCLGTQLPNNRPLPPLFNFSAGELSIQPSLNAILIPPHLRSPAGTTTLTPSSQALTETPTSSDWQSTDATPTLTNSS
Consider `COC(=O)C(C)Oc1ccc2c(c1)O/C(=C\c1cccc(Br)c1)C2=O` (stereo not drawn), for which the inhibition is -0.218%.

With `CC(C)n1cnc2c(NCc3ccccc3)cc(N[C@@H](CO)Cc3ccccc3)cc21`, the inhibition was -3.52%.

For the compound `COCCNc1nc(N)c([N+](=O)[O-])c(N2CCCCCC2)n1`, the inhibition was 1.39%.

Regarding `Oc1ccc(-c2nncn2-c2ccccc2)cc1`, the inhibition was 53.7% (active).

Consider `Cc1ccc(NC(=O)C2CCC(C(C)(C)C)CC2)cc1S(=O)(=O)N1CCOCC1` (stereo not drawn), for which the inhibition was -0.864%.

For the compound `Cc1c(Cl)cccc1NC(=O)NCc1ccc(C)n1C`, the inhibition is -2.74%.

For `CC1CCCCC12NC(=O)N(CC(=O)OCC(=O)NCc1ccc(F)cc1)C2=O` (stereo not drawn), the inhibition is -2.66%.

Take `COc1ccccc1CNC(=O)Cn1c(=O)oc2cc(Cl)ccc21`: the inhibition is -2.27%.

Regarding `Cc1ccc(N2C(=O)CC(N3CCSCC3)C2=O)c(C)c1` (stereo not drawn), the inhibition was -1.07%.

With `CCC1Nc2ncnc(N3CCN(c4ccccc4)CC3)c2N(Cc2ccc(Cl)cc2)C1=O` (stereo not drawn), the inhibition is -3.36%.

As to `CC(C)(C)OC(=O)C[C@@H]1C/C=C\C[C@H](CC(=O)N[C@@H](CO)Cc2ccccc2)C(=O)N[C@H](Cc2ccccc2)COC1=O`, the inhibition was 0.493%.

Take `FC(F)(F)COc1nc(N2CCCCC2)nc(N2CCNCC2)n1`: the inhibition was -3.54%.

As to `Cc1c(OC(C)C(=O)NCC2CCC(C(=O)O)CC2)ccc2c1oc(=O)c1ccccc12` (stereo not drawn), the inhibition is 2.24%.

Take `CCOC(=O)c1ccccc1NC(=O)COC(=O)CCC(=O)N1CCOCC1`: the inhibition is 8.47%.

For `CCOC(=O)CCCCCC(=O)Nc1ccc2c(c1)CC(=O)N([C@@H](C)CO)C[C@H](C)[C@@H](CN(C)Cc1ccccc1)O2`, the inhibition was -2.38%.

In the case of `C=C(C)CNC(=S)Nc1ccc(S(=O)(=O)Nc2cnc3ccccc3n2)cc1`, the inhibition was -0.344%.

In the case of `NNC(=O)c1nnn(-c2nonc2N)c1CN1CCCC1`, the inhibition is 23.2%.

Turning to `COc1cc(OC)cc(-c2cc3ccc(F)cc3cn2)c1`, the inhibition was -0.558%.

As to `N#Cc1c(-c2ccccc2)cc(-c2ccccc2)nc1SCC(=O)O`, the inhibition was -8.49%.

Take `CC(Sc1nc2cc(Cl)ccc2s1)C(=O)Nc1ccc2c(c1)OCO2` (stereo not drawn): the inhibition is -2.34%.

Consider `COc1ccc(CCNS(=O)(=O)c2cn(C)nc2C)cc1`, for which the inhibition was 2.55%.

As to `Cc1ccc(NS(=O)(=O)c2cn(C)c(=O)n(C)c2=O)c(C)c1`, the inhibition is -0.792%.

On to `Nn1c(SCC(=O)Nc2ccc3c(c2)CCC3)nnc1C1CC1`, for which the inhibition is -1.28%.

On to `O=C(OCC(=O)N(CCc1ccccc1)Cc1ccccc1)c1ccccc1[N+](=O)[O-]`, for which the inhibition is 0.711%.

`Nc1nonc1-n1nnc(C(=O)N/N=C/c2ccccc2O)c1CN1CCCC1`: the inhibition is 49.8%.

For `CCN(CC)CCOC(=O)c1ccc(NC(=O)CNC(=O)c2ccccc2)cc1`, the inhibition is -1.2%.

Turning to `O=C(c1ccc(N2CCOCC2)c([N+](=O)[O-])c1)N1CCN(c2ccccc2F)CC1`, the inhibition was -2.69%.

With `CCc1nc(SCC(=O)Nc2ccccc2OC)n[nH]1`, the inhibition is 0.384%.
